For three compounds, residual activity results are on record in ChEMBL document CHEMBL2218924, “A broad activity screen in support of a chemogenomic map for kinase signalling research and drug discovery” (Biochem J, 2013).

Assay [1] deals with Insulin-like growth factor 1 receptor (Homo sapiens) (UniProt P08069). The conditions noted are these: at 10 µM.
In assay [2] the target is Protein kinase C eta type (Homo sapiens) (UniProt P24723). The conditions noted are these: at 1 µM.
For assay [3] the target is unchanged. Particulars: at 10 µM; call rule not given here.
Assay [4] addresses Protein kinase C theta type (Homo sapiens) (UniProt Q04759). Particulars: at 1 µM.
For assay [5] the target is unchanged. The conditions noted are these: at 10 µM.
In assay [6] the target is T1, Serine/threonine-protein kinase D1 (Homo sapiens) (UniProt Q15139).
T1 sequence (whole entry): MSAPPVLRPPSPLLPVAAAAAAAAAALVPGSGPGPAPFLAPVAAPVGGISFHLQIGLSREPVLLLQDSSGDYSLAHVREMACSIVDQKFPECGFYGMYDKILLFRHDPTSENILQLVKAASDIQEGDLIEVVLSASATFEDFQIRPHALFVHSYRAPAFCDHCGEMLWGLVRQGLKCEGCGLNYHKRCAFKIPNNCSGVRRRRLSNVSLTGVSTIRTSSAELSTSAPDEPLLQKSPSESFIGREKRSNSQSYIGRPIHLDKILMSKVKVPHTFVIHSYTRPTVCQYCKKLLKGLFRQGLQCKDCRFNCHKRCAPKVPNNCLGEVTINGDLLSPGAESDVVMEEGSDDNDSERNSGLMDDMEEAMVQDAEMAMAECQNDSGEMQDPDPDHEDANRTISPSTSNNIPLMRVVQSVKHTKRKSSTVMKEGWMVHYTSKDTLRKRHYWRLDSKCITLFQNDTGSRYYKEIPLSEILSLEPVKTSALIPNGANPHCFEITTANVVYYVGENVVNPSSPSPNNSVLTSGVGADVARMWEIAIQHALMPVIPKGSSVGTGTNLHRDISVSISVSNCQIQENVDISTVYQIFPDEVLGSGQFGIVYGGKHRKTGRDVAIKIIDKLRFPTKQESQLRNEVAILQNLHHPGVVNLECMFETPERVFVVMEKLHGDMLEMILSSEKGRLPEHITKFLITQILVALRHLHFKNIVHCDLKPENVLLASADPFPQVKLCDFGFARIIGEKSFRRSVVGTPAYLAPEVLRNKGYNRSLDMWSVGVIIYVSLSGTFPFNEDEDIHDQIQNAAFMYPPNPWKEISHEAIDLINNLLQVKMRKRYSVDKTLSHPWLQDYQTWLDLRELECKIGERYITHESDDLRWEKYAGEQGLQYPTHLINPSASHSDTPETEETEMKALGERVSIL
The conditions noted are these: at 1 µM.

For assay [7], the target named is T1, Serine/threonine-protein kinase D1 (Homo sapiens). Particulars: at 10 µM.
Assay [8] deals with T2, Serine/threonine-protein kinase D2 (Homo sapiens) (UniProt Q9BZL6).
T2 sequence (whole entry): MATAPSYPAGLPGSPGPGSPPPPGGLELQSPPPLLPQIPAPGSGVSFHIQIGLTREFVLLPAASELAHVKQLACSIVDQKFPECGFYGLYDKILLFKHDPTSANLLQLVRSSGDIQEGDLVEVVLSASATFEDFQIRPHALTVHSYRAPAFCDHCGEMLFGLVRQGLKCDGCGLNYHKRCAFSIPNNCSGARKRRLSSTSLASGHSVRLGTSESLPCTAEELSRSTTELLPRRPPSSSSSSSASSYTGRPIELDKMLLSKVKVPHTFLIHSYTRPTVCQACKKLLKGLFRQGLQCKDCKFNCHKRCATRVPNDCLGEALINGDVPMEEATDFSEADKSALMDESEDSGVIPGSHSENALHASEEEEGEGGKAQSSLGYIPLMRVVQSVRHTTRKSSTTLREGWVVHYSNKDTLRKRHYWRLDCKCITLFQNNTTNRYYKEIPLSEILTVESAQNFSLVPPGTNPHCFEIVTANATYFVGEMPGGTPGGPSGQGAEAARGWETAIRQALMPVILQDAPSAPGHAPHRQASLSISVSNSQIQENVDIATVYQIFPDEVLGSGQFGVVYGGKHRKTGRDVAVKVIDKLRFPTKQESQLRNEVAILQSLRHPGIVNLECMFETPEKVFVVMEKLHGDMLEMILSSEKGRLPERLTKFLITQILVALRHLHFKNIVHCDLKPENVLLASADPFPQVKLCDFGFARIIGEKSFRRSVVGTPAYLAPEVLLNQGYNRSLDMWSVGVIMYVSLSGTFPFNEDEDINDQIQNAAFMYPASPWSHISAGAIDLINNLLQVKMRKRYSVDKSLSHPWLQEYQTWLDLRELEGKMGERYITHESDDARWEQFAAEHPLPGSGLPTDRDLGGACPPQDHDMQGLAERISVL
Particulars: at 1 µM.

Assay [9] addresses T2, Serine/threonine-protein kinase D2 (Homo sapiens). Particulars: at 10 µM.
Assay [10] deals with T3, cGMP-dependent protein kinase 1 (Homo sapiens) (UniProt Q13976).
T3 sequence (whole entry): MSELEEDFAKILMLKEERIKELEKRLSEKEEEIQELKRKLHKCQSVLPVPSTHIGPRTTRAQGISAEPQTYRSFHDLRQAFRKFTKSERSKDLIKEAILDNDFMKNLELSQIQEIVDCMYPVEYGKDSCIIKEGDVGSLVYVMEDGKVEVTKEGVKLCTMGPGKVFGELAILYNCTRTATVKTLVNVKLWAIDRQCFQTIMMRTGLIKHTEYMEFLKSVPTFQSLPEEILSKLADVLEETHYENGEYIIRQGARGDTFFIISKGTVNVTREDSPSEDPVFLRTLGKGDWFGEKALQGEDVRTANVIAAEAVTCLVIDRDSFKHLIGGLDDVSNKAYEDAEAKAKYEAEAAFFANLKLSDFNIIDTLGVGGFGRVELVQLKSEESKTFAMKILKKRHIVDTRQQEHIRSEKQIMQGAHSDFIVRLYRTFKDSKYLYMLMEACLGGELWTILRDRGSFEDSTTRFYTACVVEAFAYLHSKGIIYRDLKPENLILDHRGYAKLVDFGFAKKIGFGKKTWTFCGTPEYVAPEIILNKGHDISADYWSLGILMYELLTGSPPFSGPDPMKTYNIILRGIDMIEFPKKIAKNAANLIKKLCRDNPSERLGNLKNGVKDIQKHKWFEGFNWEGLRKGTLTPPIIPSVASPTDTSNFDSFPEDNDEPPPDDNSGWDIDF
The conditions noted are these: at 1 µM.

Assay [11] deals with T3, cGMP-dependent protein kinase 1 (Homo sapiens). Particulars: at 10 µM.
The target is the same in assay [12]. Particulars: at 1 µM. This is another data set of the same source.
For assay [13] the target is unchanged. Particulars: at 10 µM. The source holds these as a separate data set.
The target in assay [14] is T4, MAP kinase-activated protein kinase 5 (Homo sapiens) (UniProt Q8IW41).
T4 sequence (whole entry): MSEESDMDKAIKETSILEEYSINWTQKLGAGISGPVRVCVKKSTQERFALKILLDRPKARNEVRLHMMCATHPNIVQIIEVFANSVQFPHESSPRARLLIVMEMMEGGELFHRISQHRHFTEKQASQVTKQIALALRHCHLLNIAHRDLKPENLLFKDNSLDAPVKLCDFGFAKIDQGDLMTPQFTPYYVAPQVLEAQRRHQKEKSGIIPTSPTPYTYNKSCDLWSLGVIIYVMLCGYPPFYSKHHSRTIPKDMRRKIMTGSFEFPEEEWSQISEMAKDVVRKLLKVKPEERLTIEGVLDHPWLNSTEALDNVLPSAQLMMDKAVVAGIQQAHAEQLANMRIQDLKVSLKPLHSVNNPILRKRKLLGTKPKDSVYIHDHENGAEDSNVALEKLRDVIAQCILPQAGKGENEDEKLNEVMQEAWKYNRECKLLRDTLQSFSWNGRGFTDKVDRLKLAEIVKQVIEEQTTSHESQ
The conditions noted are these: at 1 µM.

Assay [15] concerns the target T4, MAP kinase-activated protein kinase 5 (Homo sapiens). The conditions noted are these: at 10 µM.
In assay [16] the target is Serine/threonine-protein kinase N2 (Homo sapiens) (UniProt Q16513). Particulars: at 1 µM.
Chain of Serine/threonine-protein kinase N2 (Homo sapiens) (Q16513 whole entry, looked up): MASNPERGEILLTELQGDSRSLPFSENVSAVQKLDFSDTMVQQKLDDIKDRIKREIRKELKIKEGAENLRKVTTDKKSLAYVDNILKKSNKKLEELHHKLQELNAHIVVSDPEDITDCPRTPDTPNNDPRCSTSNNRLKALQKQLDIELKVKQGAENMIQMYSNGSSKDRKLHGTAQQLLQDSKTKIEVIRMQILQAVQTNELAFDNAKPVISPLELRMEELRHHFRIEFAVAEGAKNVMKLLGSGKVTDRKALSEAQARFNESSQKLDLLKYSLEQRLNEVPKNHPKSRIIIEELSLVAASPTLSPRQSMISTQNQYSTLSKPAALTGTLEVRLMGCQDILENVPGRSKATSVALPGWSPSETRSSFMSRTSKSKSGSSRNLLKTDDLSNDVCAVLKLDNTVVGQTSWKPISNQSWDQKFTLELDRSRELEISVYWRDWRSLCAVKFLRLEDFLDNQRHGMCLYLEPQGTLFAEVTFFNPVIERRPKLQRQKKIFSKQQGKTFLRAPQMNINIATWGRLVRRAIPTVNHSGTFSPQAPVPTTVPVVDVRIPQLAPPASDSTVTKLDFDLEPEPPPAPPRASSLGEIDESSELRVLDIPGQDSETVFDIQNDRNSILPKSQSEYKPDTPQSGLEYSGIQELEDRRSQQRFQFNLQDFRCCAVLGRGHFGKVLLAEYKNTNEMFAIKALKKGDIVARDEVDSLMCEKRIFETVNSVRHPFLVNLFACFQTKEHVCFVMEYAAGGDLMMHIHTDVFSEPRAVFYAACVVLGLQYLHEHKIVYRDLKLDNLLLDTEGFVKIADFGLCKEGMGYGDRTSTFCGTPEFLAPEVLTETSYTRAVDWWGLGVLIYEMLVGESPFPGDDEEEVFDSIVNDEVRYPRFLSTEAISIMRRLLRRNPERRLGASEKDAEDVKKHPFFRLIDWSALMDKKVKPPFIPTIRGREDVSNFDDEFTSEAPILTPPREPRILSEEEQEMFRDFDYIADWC
For assay [17] the target is unchanged. The conditions noted are these: at 10 µM.
In assay [18] the target is T5, Protein kinase C zeta type (Homo sapiens) (UniProt Q05513).
T5 sequence (whole entry): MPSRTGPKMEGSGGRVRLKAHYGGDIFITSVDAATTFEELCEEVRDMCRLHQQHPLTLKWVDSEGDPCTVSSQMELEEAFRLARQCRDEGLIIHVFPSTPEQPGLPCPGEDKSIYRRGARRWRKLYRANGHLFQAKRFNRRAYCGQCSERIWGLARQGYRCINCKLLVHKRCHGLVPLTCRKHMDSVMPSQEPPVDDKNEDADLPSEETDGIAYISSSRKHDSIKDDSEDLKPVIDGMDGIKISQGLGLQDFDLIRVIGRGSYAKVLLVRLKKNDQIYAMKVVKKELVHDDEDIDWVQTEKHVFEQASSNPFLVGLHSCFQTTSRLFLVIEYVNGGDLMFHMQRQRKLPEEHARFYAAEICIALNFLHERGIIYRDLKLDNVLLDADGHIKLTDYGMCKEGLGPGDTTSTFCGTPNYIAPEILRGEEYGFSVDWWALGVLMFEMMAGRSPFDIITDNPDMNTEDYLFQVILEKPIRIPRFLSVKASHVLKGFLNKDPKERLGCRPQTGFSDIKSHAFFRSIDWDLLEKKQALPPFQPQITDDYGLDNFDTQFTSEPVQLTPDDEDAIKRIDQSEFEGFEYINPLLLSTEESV
Particulars: at 10 µM.

Assay [19] addresses T6, Protein kinase C iota type (Homo sapiens) (UniProt P41743).
T6 sequence (whole entry): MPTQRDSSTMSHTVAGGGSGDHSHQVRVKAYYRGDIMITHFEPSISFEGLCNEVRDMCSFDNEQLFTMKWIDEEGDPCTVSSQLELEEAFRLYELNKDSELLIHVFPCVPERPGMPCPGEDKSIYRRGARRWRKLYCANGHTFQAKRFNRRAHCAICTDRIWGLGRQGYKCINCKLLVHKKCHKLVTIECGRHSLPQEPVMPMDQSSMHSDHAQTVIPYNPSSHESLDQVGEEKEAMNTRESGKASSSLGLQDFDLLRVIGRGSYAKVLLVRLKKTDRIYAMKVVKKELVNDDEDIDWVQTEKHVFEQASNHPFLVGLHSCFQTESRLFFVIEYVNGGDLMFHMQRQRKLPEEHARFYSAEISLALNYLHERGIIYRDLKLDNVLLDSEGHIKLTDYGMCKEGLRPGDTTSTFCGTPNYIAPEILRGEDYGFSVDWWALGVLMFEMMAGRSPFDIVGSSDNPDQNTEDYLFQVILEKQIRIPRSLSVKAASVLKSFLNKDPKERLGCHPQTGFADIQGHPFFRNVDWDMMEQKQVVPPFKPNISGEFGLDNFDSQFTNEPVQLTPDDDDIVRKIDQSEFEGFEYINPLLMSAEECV
Particulars: at 1 µM.

In assay [20] the target is T6, Protein kinase C iota type (Homo sapiens). The conditions noted are these: at 10 µM.

Chain of Insulin-like growth factor 1 receptor (Homo sapiens) (P08069 31-736 limits assumed): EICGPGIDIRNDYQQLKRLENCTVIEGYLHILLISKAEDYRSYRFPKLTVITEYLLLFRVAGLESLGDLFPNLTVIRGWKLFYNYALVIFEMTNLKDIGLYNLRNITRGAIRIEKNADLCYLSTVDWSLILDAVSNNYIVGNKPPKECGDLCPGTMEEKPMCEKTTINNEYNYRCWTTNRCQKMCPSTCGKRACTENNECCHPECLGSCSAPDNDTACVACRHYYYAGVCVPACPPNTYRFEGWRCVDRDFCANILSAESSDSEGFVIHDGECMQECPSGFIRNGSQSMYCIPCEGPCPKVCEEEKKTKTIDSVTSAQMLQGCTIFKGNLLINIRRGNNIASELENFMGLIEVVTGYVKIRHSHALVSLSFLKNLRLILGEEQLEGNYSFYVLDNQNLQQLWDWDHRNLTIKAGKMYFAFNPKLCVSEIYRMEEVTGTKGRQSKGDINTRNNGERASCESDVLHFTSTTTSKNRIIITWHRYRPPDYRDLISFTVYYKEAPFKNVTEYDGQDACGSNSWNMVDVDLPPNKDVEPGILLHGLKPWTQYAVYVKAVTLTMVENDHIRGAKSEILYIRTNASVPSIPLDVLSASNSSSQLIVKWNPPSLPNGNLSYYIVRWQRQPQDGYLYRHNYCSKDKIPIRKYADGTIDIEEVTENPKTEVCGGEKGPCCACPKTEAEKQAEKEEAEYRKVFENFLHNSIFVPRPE
Chain of Insulin-like growth factor 1 receptor (Homo sapiens) (P08069 741-1367 limits assumed): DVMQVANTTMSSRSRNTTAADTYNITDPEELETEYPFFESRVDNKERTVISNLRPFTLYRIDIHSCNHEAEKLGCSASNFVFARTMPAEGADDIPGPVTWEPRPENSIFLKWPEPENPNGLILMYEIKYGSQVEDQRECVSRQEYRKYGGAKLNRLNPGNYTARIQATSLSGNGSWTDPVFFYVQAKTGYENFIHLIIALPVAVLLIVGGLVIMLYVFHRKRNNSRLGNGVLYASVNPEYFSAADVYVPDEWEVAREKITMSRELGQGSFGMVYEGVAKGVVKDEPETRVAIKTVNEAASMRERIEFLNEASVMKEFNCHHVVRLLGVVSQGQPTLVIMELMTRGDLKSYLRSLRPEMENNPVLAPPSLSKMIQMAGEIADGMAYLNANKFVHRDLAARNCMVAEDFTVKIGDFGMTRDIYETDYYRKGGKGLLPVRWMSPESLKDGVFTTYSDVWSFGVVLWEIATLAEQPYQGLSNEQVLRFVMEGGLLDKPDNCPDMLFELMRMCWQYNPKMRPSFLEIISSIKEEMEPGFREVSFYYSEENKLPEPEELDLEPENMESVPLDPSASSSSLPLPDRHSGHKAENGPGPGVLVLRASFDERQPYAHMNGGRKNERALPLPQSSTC
Chain of Protein kinase C eta type (Homo sapiens) (P24723 whole entry): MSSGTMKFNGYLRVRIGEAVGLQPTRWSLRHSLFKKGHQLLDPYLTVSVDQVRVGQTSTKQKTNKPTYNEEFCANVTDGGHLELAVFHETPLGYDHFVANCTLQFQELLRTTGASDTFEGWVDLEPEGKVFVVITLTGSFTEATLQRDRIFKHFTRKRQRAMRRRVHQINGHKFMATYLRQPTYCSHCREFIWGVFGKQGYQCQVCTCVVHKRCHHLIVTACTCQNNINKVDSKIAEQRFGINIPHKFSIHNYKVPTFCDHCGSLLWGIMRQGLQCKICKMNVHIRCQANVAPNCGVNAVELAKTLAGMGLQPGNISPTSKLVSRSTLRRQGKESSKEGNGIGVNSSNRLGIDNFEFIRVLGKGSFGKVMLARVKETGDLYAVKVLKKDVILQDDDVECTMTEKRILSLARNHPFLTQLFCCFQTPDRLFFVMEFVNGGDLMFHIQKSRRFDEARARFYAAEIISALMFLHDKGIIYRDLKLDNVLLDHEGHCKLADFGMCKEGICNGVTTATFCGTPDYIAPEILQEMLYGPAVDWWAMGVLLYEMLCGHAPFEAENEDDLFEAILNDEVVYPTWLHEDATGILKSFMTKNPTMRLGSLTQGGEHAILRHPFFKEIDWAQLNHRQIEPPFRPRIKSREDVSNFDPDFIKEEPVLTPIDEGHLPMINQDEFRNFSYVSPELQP
Chain of Protein kinase C theta type (Homo sapiens) (Q04759 whole entry, looked up): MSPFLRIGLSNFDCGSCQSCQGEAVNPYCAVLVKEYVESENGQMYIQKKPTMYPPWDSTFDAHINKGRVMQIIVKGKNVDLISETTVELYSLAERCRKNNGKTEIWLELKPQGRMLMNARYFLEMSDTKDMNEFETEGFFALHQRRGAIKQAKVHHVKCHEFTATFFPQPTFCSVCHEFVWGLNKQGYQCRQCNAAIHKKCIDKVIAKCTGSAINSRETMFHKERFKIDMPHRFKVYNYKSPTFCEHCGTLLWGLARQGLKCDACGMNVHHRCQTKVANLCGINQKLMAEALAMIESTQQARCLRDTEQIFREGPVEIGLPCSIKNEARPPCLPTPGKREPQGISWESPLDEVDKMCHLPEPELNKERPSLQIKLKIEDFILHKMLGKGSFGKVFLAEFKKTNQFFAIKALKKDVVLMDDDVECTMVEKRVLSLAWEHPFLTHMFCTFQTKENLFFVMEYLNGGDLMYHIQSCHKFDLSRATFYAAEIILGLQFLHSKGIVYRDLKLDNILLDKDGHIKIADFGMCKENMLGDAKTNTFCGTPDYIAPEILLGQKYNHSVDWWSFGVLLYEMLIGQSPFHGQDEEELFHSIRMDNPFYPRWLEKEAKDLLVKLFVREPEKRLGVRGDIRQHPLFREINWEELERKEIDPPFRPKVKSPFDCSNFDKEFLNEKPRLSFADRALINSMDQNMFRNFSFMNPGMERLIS

For the compound `CCn1cnc2c(Nc3cccc(Cl)c3)nc(N[C@@H]3CCCC[C@@H]3N)nc21`, the residual activity in assay [1] turned out to be 123%; in [2] it was 93%; in assay [3] it was 80%; in [4], 71%; in [5], 23%; in assay [6], 97%. The residual activity in [7] amounted to 61%; in assay [8], 97%; in [9], 96%; in assay [10] it was 92%; in assay [11] it was 88%; in [12], 89%. Further, the residual activity was found to be 70% in assay [13]; 119% in [14]; 124% in [15]; 80% in [16]; 49% in assay [17].
`COc1cc2ncnc(Nc3ccc(OCc4ccccc4)cc3)c2cc1OC`: the residual activity came to 129% in [1]; 108% in assay [18]; 109% in [2]; 97% in [3]; 124% in assay [4]; 114% in [5]. Besides, the residual activity in [19] is 95% (inactive); in [20], 68%; in [6], 93%; in [7] it was 113%; in assay [8], 98%; in assay [9], 98%. Besides, the residual activity in assay [10] came to 115%; in [11], 125%; in assay [12], 72%; in assay [13], 88%; in assay [14] it was 111%; in assay [15], 83%. Further, the values for the residual activity in assay [16] and in assay [17] were 109% and 111%, respectively.
For the compound `COC(=O)[C@@]1(O)C[C@H]2O[C@]1(C)n1c3ccccc3c3c4c(c5c6ccccc6n2c5c31)C(=O)NC4`, the residual activity in assay [1] was found to be 14%; in [18], 8%; in assay [2], 36%; in [3] it was 7%; in [4] it was 10%; in assay [5], 5%. In addition, the residual activity in assay [19] is 107% (inactive); in assay [20], 69%; in assay [6], 1%; in assay [7] it was 0%; in assay [8], 2%; in [9] it was 0%. In addition, the residual activity in [10] is 10%; in [11], 1%; in assay [12] it was 9%; in assay [13] it was 2%; in [14], 19%; in assay [15], 0%. The residual activity in assay [16] and in assay [17] was 1% throughout.
